Our source for the growth values is PubChem BioAssay (NCI).

This is part of a sample that, as a whole, favours compounds with a hit. Of some 83,000 tested, about 20% had one in any assay.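 Testing used 96-well plates and a 48-hour single-concentration exposure. Example: -40 means 40% of the starting cells died.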 Unmarked numbers belong to inactive results. Active and inactive are the calls of the source. The calls were made as follows: active = growth percent below 10; inactive = the rest.

Common to all, as to test: NCI-60 one-dose screen, 48 h (100 = growth as untreated, 0 = no growth, -100 = all killed)
Holding throughout (conditions): 10 µM

For assay [1], the system named is K-562 leukemia.
In assay [2] the test system is MALME-3M melanoma.
Assay [3] has as its system MDA-MB-231 breast.
For assay [4], the system named is RXF 393 renal.
In assay [5] the test system is SF-268 CNS.
In assay [6] the test system is SF-295 CNS.
The subject of assay [7] is SF-539 CNS.
For assay [8], the system named is UACC-257 melanoma.
The test system of assay [9] is M14 melanoma.
In assay [10] the test system is HCT-15 colon.
The subject of assay [11] is HT29 colon.
The subject of assay [12] is SNB-75 CNS.
The subject of assay [13] is SNB-19 CNS.
The subject of assay [14] is PC-3 prostate.
Assay [15] deals with SK-MEL-5 melanoma.
The subject of assay [16] is UACC-62 melanoma.
The subject of assay [17] is LOX IMVI melanoma.
In assay [18] the test system is SK-MEL-28 melanoma.
For assay [19], the system named is SK-MEL-2 melanoma.
The test system of assay [20] is U251 CNS.

Regarding `O=C(Nc1cccc(-n2cc(-c3ccncc3)c(-c3ccc(O)c(Cl)c3)n2)c1)Nc1cccc(C(F)(F)F)c1`, the growth in assay [1] was 2.72% (active); in assay [2] it was -24.1% (active); in assay [3] it was -22.1% (active); in [4], -11.7% (active); in assay [5], 9.04% (active); in [6] it was -12.6% (active). In addition, the growth in assay [7] is -8.84% (active); in assay [8], -19% (active); in assay [9] it was -8.16% (active); in [10], 14.9%; in assay [11], 22%; in assay [12], -0.929% (active). Further, the growth in assay [13] was 32.2%; in assay [14], -15.7% (active); in assay [15], -49% (active); in assay [16] it was -49.9% (active); in assay [17], 1.13% (active); in assay [18] it was -5.89% (active).

With `CCCCOc1ccc(NC(=O)Nc2nnc(C)s2)cc1`, the growth in [1] was 83.8%; in [2], 118%; in assay [3] it was 90.7%; in [4], 110%; in assay [5] it was 109%; in [6], 87.4%. Further, the growth in assay [7] was 95.3%; in assay [8], 22.5%; in assay [9], 91.4%; in assay [10], 99.5%; in assay [11], 99.4%; in [12] it was 105%. In addition, the growth in assay [13] is 98.2%; in assay [14] it was 92.5%; in assay [15] it was 102%; in [16] it was 82.5%; in assay [17], 78.9%; in [18], 106%. Also, the growth in assay [19] was 105%.

As to `Cc1ccc(S(=O)(=O)Oc2ccc3c4c(c(=O)oc3c2)CCCCC4)cc1`, the growth was 36.7% in assay [1]; 71.9% in assay [2]; 74.5% in assay [3]; 68.6% in assay [4]; 77.2% in assay [5]; 48.7% in assay [6]. The growth in assay [7] is 39.8%; in assay [8], 32%; in assay [9] it was 71%; in [10] it was 41.3%; in assay [11] it was 6.29% (active); in assay [12] it was 76.2%. The growth in assay [20] is 38.7%; in [14], 33.5%; in assay [15], 20.5%; in assay [16], 56.5%; in assay [17], 62.8%; in assay [18], 79.5%.

With `COc1ccc(-c2nc(-c3nc4cc(Cl)c(Cl)cc4[nH]3)c3ccccn23)cc1`, the growth in assay [1] was 59.8%; in assay [2] it was 18%; in assay [3], -18.3% (active); in assay [4], -39.4% (active); in assay [5], 21%; in [6] it was 13.9%. Also, the growth in [7] is 8.32% (active); in [8], 63.6%; in assay [9], 70.1%; in assay [10] it was 76.7%; in [11] it was 51.4%; in assay [12] it was -29.1% (active). Besides, the growth in [13] is 50.5%; in [14], 57%; in assay [15], 48.3%; in [16], 88.9%; in assay [17] it was 43.6%; in assay [18] it was 62.2%. Moreover, the growth in assay [19] is 58.1%.

Take `COC(=O)C(C(C[N+](=O)[O-])c1ccccc1)=P(c1ccccc1)(c1ccccc1)c1ccccc1` (stereo not given): the growth is 53.4% in assay [1]; 96% in assay [2]; 108% in [3]; 85.9% in assay [4]; 96.1% in assay [5]; 91.6% in assay [6]. The growth in [7] is 99.2%; in assay [8] it was 91.5%; in [9] it was 76.3%; in assay [10], 88.9%; in assay [11] it was 67.7%; in [12], 85.3%. The growth in [20] is 88.3%; in assay [14], 85.4%; in assay [15], 98.5%; in assay [16] it was 90%; in assay [17], 58.1%; in assay [18], 109%. The growth in assay [19] is 89.4%.

For the compound `N#Cc1ncc(-c2cc(F)c(F)c(F)c2)c(NC2CCCCCC2)n1`, the growth was 92% in assay [1]; 131% in assay [2]; 91.7% in assay [3]; 84.7% in assay [4]; 82.3% in assay [5]; 89.3% in assay [6]. The growth was 97.5% in assay [7]; 93.6% in [8]; 101% in [9]; 85.2% in assay [10]; 97.6% in assay [11]; 65.1% in assay [12]. Moreover, the growth in assay [13] was 90.9%; in [14] it was 77.1%; in assay [15], 93%; in assay [16], 84.8%; in [17] it was 84.9%; in assay [18], 94.1%. For the same compound, in assay [19], the growth was 96.2%.

As to `COc1cc(CNCCCCCCN2C(=O)c3cccc4cccc(c34)C2=O)ccc1O`, the growth is 35.3% in [1]; 36.3% in [2]; 81.5% in assay [3]; 52% in assay [4]; 88.7% in assay [5]; 69% in assay [6]. Also, the growth is 85.3% in assay [7]; 89.4% in assay [8]; 78.2% in assay [9]; 74.7% in assay [10]; 26.9% in assay [11]; 67.1% in [12]. Besides, the growth in assay [13] is 84.3%; in [14], 51.4%; in [15], 10.6%; in assay [16], 80.5%; in [17], 36.3%; in assay [18] it was 18.7%. Moreover, in assay [19], the growth is 120%.

Consider `O=C1/C(=C/c2ccc([N+](=O)[O-])o2)Oc2ccccc21`, for which the growth was 1.24% (active) in assay [1]; -40.6% (active) in [2]; -17.3% (active) in assay [3]; -74.9% (active) in [4]; -10.8% (active) in assay [5]; 79.2% in assay [6]. Moreover, the growth was -40.7% (active) in assay [7]; -8.85% (active) in assay [8]; 13.8% in assay [9]; 1.63% (active) in assay [10]; -15.3% (active) in [11]; 74.7% in assay [12]. In addition, the growth in assay [13] was 89.4%; in assay [14], 42.8%; in assay [15], 55.7%; in assay [16] it was -55% (active); in [17], -60.7% (active); in [18], 21.5%. Moreover, the growth in assay [19] is 17.2%.
